The list is not random: actives were taken first. Their share in the collection is about 2.3%.
ADAM17 inh: ADAM17 inhibitors, primary screen, biochemical, QFRET | inhibition, % at 6.95 µM | AID 720648, 2013 | Disintegrin and metalloproteinase domain-containing protein 17 (Homo sapiens), P78536 | recombinant ADAM17, EDANS/DABCYL FRET peptide cleavage | 370,000 compounds, 0.83% hits;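 active means inhibition above the mean of compounds lying between control limits plus 3 SD, set per campaign, cut at about 8.5% in these data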;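 further: 0% = DMSO-only wells as the low control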
ADAM10 inh: human ADAM10 inhibitors, primary screen, biochemical, QFRET, HTS; inhibition, % at 7 µM; recombinant ADAM10, EDANS/DABCYL FRET peptide cleavage, 3 h; Disintegrin and metalloproteinase domain-containing protein 10 (Homo sapiens), O14672; 370,000 compounds, 0.62% hits;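 active means inhibition above a per-campaign cutoff equal to the mean of compounds falling between control-based bounds plus 3 SD, cut at about 20% in these data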;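 further: 0% = DMSO wells while the 100% control is not disclosed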
Target sequence (O14672 214-748 limits assumed): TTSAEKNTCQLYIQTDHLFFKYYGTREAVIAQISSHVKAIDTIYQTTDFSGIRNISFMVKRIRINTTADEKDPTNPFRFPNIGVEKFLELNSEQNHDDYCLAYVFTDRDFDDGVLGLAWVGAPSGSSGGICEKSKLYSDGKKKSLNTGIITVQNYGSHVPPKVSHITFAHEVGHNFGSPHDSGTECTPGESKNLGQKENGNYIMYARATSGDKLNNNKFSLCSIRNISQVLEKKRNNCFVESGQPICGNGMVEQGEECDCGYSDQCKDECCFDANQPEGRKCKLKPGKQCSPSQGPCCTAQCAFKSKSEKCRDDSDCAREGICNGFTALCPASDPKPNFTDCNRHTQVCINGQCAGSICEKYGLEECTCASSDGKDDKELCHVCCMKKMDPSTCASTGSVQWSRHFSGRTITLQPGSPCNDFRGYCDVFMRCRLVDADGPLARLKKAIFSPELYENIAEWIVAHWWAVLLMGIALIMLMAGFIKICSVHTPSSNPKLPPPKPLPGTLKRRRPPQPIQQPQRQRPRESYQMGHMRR
KLK7 zymogen act: proKLK7 zymogen activators, primary screen, biochemical, fluorescence intensity. Kallikrein-7 (Homo sapiens), P49862. purified proKLK7, EDANS-DABCYL substrate fluorescence; 100% is mature enzyme control, 0% vehicle. activation, % at 7 µM. 370,000 compounds, 0.9% hits. AID 652039, 2013;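 active means activation above the mean of all tested compounds plus 3 SD, computed per campaign excluding outliers beyond control limits, cut at about 13% in these data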
V-ATPase pHluor: regulators of yeast V-ATPase proton pumping, primary screen, pHLuorin cytosolic pH fluorescence; S. cerevisiae; response, % at 10 µM; 350,000 compounds, 0.37% hits; in the data active means response mostly above about 7.3%, no sharp cut-off; inactive means mostly below about 5.4%; further: actives read high
ADAM10 confirm: human ADAM10 inhibitors, confirmation, biochemical, QFRET, triplicate. shares compounds with ADAM10 inh. 2,100 compounds, 1% hits. ADAM10 QFRET peptide cleavage, EDANS fluorescence. inhibition, % at 6.95 µM;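 active means inhibition above about 20% chosen separately for each screening run, limit read from the data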;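 further: 0% = DMSO wells and 100% = marimastat wells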
ADAM17 counter: ADAM17 inhibitors, counter-screen for ADAM10 exosite inhibitor project, biochemical, QFRET, high throughput; shares compounds with ADAM10 inh; ADAM17 QFRET peptide cleavage, EDANS fluorescence; inhibition, % at 6.95 µM; 2,100 compounds, 0.5% hits;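 active means mean triplicate inhibition above the solvent-only control wells' mean plus 3 SD, cut at about 12% in these data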;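 further: 0% = DMSO wells and 100% = marimastat wells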
* = called active by the depositor.

For CSCC[C@H](NC(=O)OC(C)(C)C)c1nnc(SCc2cccc(F)c2)o1 the results were ADAM17 inh 1, ADAM10 inh 20*, KLK7 zymogen act -1, V-ATPase pHluor -1, ADAM10 confirm 1 and ADAM17 counter 0.
Screening O=C(COC(=O)c1ccccc1NCCO)NCCC1=CCCCC1 returned ADAM17 inh -447, ADAM10 inh inactive, KLK7 zymogen act 10 and V-ATPase pHluor -1.
`O=C(Nc1ccccc1)C1=C[C@@H](c2ccccc2)C[C@@H](OCc2ccc(CO)cc2)O1` gave ADAM17 inh 2, ADAM10 inh 6, KLK7 zymogen act 0 and V-ATPase pHluor -3.
Screening CC(C)CCNC(=O)c1onc(CSc2ccccn2)c1C(=O)NCCC(C)C returned ADAM17 inh 6, ADAM10 inh 20*, KLK7 zymogen act 0, V-ATPase pHluor 1, ADAM10 confirm 4 and ADAM17 counter 1.
For CCOC(=O)c1ccccc1S(=O)(=O)N1CCN(c2nc(-c3cccs3)nc3ccccc23)CC1 the results were ADAM17 inh -2 and ADAM10 inh 0.
`CCCCn1c(NCc2cc(C)ccc2O)nc2ccccc21` gave ADAM17 inh 6, ADAM10 inh 23*, KLK7 zymogen act 1, ADAM10 confirm 3 and ADAM17 counter 1.
FC(F)(F)Oc1cccc(Cn2ccc3ccc(-c4ccc5ccn(Cc6ccccc6)c5c4)cc32)c1 was read as ADAM17 inh -16, ADAM10 inh -46 and KLK7 zymogen act -2.
`c1ccc2c(c1)CSc1ccccc1N2` gave ADAM17 inh 8, ADAM10 inh 21*, KLK7 zymogen act 0, V-ATPase pHluor 2, ADAM10 confirm 2 and ADAM17 counter 1.
COC(=O)c1cc2c(c3c4cc(OC)ccc4n(S(=O)(=O)c4cccc(C)c4)c13)C(=O)N(Cc1ccc(C(F)(F)F)cc1)C2 was read as ADAM17 inh -2, ADAM10 inh -9 and KLK7 zymogen act 1.
CC(C)CC(NS(=O)(=O)OCC(Cl)(Cl)Cl)c1ccccc1 (stereo not given) was read as ADAM17 inh 4, ADAM10 inh 20*, KLK7 zymogen act -1, V-ATPase pHluor -2, ADAM10 confirm 6 and ADAM17 counter 2.
Screening Cc1ccc2[nH]c(=O)c3cc(C(=O)NCCC(C)C)sc3c2c1 returned ADAM17 inh -21, ADAM10 inh -37, KLK7 zymogen act -2 and V-ATPase pHluor -5.
CC(C)Oc1ccc(CC(=O)NNC(=S)Nc2ccccc2)cc1 was read as ADAM17 inh 8, ADAM10 inh 27*, KLK7 zymogen act -2, V-ATPase pHluor -3, ADAM10 confirm 1 and ADAM17 counter 0.
For COc1ccccc1-c1ccc2c(c1)C(C)(Cc1cc(Cl)ccc1C(F)(F)F)C(=O)N2 (stereo not given) the results were ADAM17 inh 7, ADAM10 inh 21*, KLK7 zymogen act 1, ADAM10 confirm 4 and ADAM17 counter 1.
CCOc1ccc(NC(=S)N(Cc2ccc(Cl)cc2)Cc2ccco2)cc1 was read as ADAM17 inh 8, ADAM10 inh 24*, KLK7 zymogen act 0, V-ATPase pHluor -1, ADAM10 confirm 10 and ADAM17 counter 3.
Cc1cc(C)n(CC(O)Cn2c3ccc(Br)cc3c3cc(Br)ccc32)c(=O)n1 (stereo not given) was read as ADAM17 inh 8, ADAM10 inh 20*, KLK7 zymogen act 0, V-ATPase pHluor 5, ADAM10 confirm 6 and ADAM17 counter 2.
CN(C(=O)c1cncc(Br)c1)c1c(N)n(Cc2ccccc2)c(=O)[nH]c1=O was read as ADAM17 inh -1, ADAM10 inh 82*, KLK7 zymogen act 0, V-ATPase pHluor -1, ADAM10 confirm 1 and ADAM17 counter 0.
CC(=O)Nc1cccc(-c2cc(C(C)=O)c3n(c2=O)CCC3)c1 was read as ADAM17 inh -6, ADAM10 inh -9 and KLK7 zymogen act 0.
O=C(c1ccc(C#Cc2ccccc2)o1)N1CCN(c2ccccn2)CC1 was read as ADAM17 inh 6, ADAM10 inh 22*, KLK7 zymogen act 0, V-ATPase pHluor 4, ADAM10 confirm 4 and ADAM17 counter 1.
`O=C(NCCN1CCOCC1)c1c(O)nc2ccccn2c1=O` gave ADAM17 inh -20, ADAM10 inh -56, KLK7 zymogen act 0 and V-ATPase pHluor 5.
`COc1ccc(CNC(=O)c2cccc(S(=O)(=O)N3CCN(c4ccc(F)cc4)CC3)c2)cc1` gave ADAM17 inh 8, ADAM10 inh 22*, KLK7 zymogen act 1, V-ATPase pHluor 0, ADAM10 confirm 6 and ADAM17 counter 2.
Nc1ccc(C(=O)N/N=C/c2cccc(Oc3ccccc3)c2)cc1 was read as ADAM17 inh 2, ADAM10 inh -5, KLK7 zymogen act 1 and V-ATPase pHluor -2.
Screening Cc1ccccc1C(=O)OCC(=O)Nc1cccc(S(=O)(=O)N2CCCCC2)c1 returned ADAM17 inh 2, ADAM10 inh -3, KLK7 zymogen act 1 and V-ATPase pHluor 1.
O=C(NC1CCCN(Cc2ccc(Cl)cc2)C1)c1cccc(F)c1 (stereo not given) was read as ADAM17 inh -2, ADAM10 inh 82*, KLK7 zymogen act 0, V-ATPase pHluor 0, ADAM10 confirm 1 and ADAM17 counter 0.
For Nc1c(-c2ccccc2)c(CSc2nc3ccccc3[nH]2)nn1-c1ccc(Cl)cc1 the results were ADAM17 inh 4, ADAM10 inh 29*, KLK7 zymogen act -1, V-ATPase pHluor 2, ADAM10 confirm 5 and ADAM17 counter 3.
For CCc1c(-c2ccccc2)ncn1Cc1cccc(-c2ccccc2)c1 the results were ADAM17 inh 17*, ADAM10 inh 25*, KLK7 zymogen act 1, ADAM10 confirm 7 and ADAM17 counter 3.
For COc1ccccc1NS(=O)(=O)c1cccc(C(=O)N/N=C/c2ccc(OCC(=O)O)cc2)c1 the results were ADAM17 inh 3, ADAM10 inh -5, KLK7 zymogen act 0 and V-ATPase pHluor -1.

Screening results deposited in PubChem by several laboratories.
